# RORgamma inh = ROR gamma (mouse) transcription inhibition; P51450; Drosophila S2 Gal4-RORgamma UAS-luciferase reporter, 20 h; Potency, µM (top dose mostly 53.6 µM), inactives show at the highest dose activity change, negative = inhibition, hits mostly inhibitors; actives 5.4% (n = 310,000); AID 2551; note: potency is the fitted concentration of half-maximal effect; nearly all actives have a fitted effect of over 60% in size
# Target sequence (P51450 whole entry, looked up, the tested form may be a part): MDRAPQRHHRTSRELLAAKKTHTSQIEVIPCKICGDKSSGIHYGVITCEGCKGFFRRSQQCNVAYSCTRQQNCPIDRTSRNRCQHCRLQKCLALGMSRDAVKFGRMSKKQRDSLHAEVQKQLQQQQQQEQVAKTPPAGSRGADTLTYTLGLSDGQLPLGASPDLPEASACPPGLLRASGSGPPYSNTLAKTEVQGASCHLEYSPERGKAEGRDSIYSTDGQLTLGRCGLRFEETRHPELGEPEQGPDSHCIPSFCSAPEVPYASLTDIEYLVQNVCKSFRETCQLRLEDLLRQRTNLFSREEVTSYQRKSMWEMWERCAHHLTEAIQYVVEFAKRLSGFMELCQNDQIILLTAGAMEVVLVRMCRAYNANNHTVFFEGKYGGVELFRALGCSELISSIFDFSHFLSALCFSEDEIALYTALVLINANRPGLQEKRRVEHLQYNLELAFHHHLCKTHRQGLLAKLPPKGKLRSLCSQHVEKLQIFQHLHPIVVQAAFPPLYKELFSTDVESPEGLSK
#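 In this cell-based reporter format, copper sulfate (700 uM final) drives Gal4–ROR gamma fusion expression from a metallothionein promoter in Drosophila Schneider cells; compounds preincubated 1 hr, reporter read after 20 hr at ambient temperature.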
# IL-1B inflam inh = inflammasome signaling inhibition, IL-1 beta readout; THP-1 LPS/ATP IL-1B secretion, AlphaLISA, 16 h; active compounds read low; AID 743279; actives 4.7% (n = 360,000); activity change, % at 57.5 µM; in the data active = activity change below about -50%; inconclusive = mostly about -30% to -49%
#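 THP-1 cells pretreated 1 hr with compounds (up to 57.5 uM final), then stimulated with LPS (250 ng/mL final) plus ATP (1.25 mM final); secreted IL-1B measured by AlphaLISA after 16 hr, decreased signal indicating inhibition.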
# TDP1 cell noCPT = qHTS for Inhibitors of human tyrosyl-DNA phosphodiesterase 1 (TDP1): qHTS in cells in absence of CPT; DT40 Tdp1-/- hTDP1 cells, no CPT, ATP luminescence, 48 h; AID 686978, 2013; actives 15% (n = 420,000); Potency, µM (doses to about 46.2 µM), for inactives: at the highest dose activity change, negative = growth inhibition, actives largely listed as inhibitors; note: potency is the fitted concentration of half-maximal effect; nearly all actives have a fitted effect of over 55% in size
#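 Stably hTDP1-transfected Tdp1-null chicken DT40 cells were treated with library compounds minus camptothecin and grown for at least 48 hr at 37 °C, after which cellular ATP was quantified by luminescence.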
# Gal4-VP16 FLuc = inhibits Gal4-VP16 luciferase reporter, ROR gamma counter-screen | Drosophila S2 Gal4-VP16 UAS-luciferase, luminescence, 20 h | Potency, µM (top dose mostly 53.6 µM), for inactives: at the highest dose activity, negative = inhibition, actives largely listed as inhibitors | actives 3.5% (n = 310,000) | AID 2546;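 note: Gal4-VP16 expression switched on by copper sulfate through the metallothionein promoter; potency is the fitted concentration of half-maximal effect; nearly all actives have a fitted effect of over 50% in size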
# DT40 TDP1 CPT = growth inhibition of DT40 Tdp1-/-;hTDP1 cells with camptothecin (screen for TDP1 inhibitors); chicken DT40 Tdp1-/-;hTDP1 cells + 20 nM CPT, ATP luminescence, 48 h; Potency, µM (highest dose often 46.2 µM), for the others: top-dose activity change, negative = growth inhibition, hits mostly inhibitors; actives 12% (n = 420,000); AID 686979; note: potency is the fitted concentration of half-maximal effect; nearly all actives have a fitted effect of over 55% in size
#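 Chicken DT40 Tdp1-/- cells stably complemented with human TDP1 were seeded at 400 cells/well in medium containing 20 nM camptothecin, exposed to pin-transferred compounds, and grown at 37 °C for at least 48 hr. Viability was read as ATP luminescence.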
# LDHA block = LDHA (human) enzyme inhibition; activity change, % (values are at about 110 or 230 µM); actives 0.15% (n = 480,000); purified LDHA, NADH/diaphorase-resazurin fluorescence; active compounds read low; P00338; in the data active = activity change below about -30%; inconclusive = mostly about -25% to -30%;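 note: plate controls were DMSO wells for no effect and wells without enzyme for full effect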
#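 Resorufin fluorescence (ex540/em590), read at 0 and 20 min after diaphorase/resazurin addition, reports the NADH left after a 5 min room-temperature reaction of 2 nM human LDH5 with 0.06 mM NADH and 0.2 mM pyruvate.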
# An asterisk follows results filed as active; u = inconclusive; x = no result shown. Only some compounds are listed: those with a hit (about 18% of all), similar ones and a draw of the others. Unless noted, calls come from the whole dose curve; as a rule, active = well fitted curve in the direction sought with a large enough effect; inconclusive = small, poorly fitted or top-dose-only effect, or another doubt; inactive = no such curve, though single readings can be large; an effect the other way counts as inactive or inconclusive. Unless noted, % is set by controls: 0 for no effect and ±100 for the full control effect.
SMILES,RORgamma inh,IL-1B inflam inh,TDP1 cell noCPT,Gal4-VP16 FLuc,DT40 TDP1 CPT,LDHA block
S=C(Nc1ccc(Nc2ccccc2)cc1)Nc1ccccn1,0.71µM*,u,6.5µM*,2.5µM*,6.5µM*,1
CCOc1ccc(-c2cc(C(=O)N3CCN(c4ccc(C)cc4)C(C)C3)c3ccccc3n2)cc1 (stereo unspecified),x,x,23µM*,x,21µM*,0
CC1CCC2(CC1)NC(=O)N(NC(=O)CCCc1c[nH]c3ccccc13)C2=O (stereo unspecified),x,x,x,x,x,6
CCOc1ccc(NC(=O)COc2ncnc3ccc(Br)cc23)cc1,x,x,x,x,x,-2
COc1ccccc1Nc1nc(-c2ccc3c(c2)NC(=O)CO3)cs1,25%,u,18µM*,-20%,23µM*,3
Oc1ccc(Nc2ccnc3cc(Cl)ccc23)cc1,1%,-74*,21µM*,1%,u,-7
Cc1ccc(Cn2c(=O)c3ccccc3n3c(SCC(=O)N4CCCCC4C)nnc23)cc1 (stereo unspecified),u,0,16µM*,-5%,18µM*,0
COc1ccc2c(c1)[C@H]1[C@H](CO2)[C@H](c2ccccc2)[C@]2(C)C(=O)Nc3cc(Cl)ccc3C(=O)N12,x,-20,u,x,u,1
COc1ccc(CN2CCC2(C)C(=O)NCCNC(C)=O)c2ccccc12 (stereo unspecified),x,18,1%,x,8%,0
CC(=O)c1ccc(NC(=O)C2(c3ccccc3)CCCC2)cc1,x,x,x,x,x,4
Cc1ccc(NC(=O)COC(=O)C2(c3ccc(Cl)cc3)CCCC2)cc1,u,u,23µM*,u,23µM*,0
O=S(=O)(CCN1CCN(c2ccc(O)cc2)CC1)c1ccccc1,x,x,x,x,x,64
CCOC(=O)Cc1c(C)[nH]n(-c2ccccc2)c1=O,-12%,u,-3%,-11%,-6%,-2
c1ccc2c(c1)nnn2CNc1nccs1,-19%,10,-33%,-2%,9.2µM*,-1
NC(=O)CSc1nc(C23CC4CC(CC(C4)C2)C3)nc2ccccc12,-2%,u,26µM*,u,u,-1
FC(F)(F)c1cnc2c(c1)[nH]c(=S)n2-c1ccc(Cl)cc1,7.9µM*,-28,u,u,21µM*,-3
O=C(NCCCN1CCOCC1)c1ccc(CSc2ccc(Cl)cc2)cc1,18%,-62*,21µM*,5%,26µM*,3
COc1cccc(NC(=O)c2ccc(C(=O)c3ccccc3)o2)c1,u,u,18µM*,1%,u,0
CCC(C)c1ccc(NC(=O)c2ccco2)cc1 (stereo unspecified),20µM*,0,u,7.9µM*,u,-7
COc1cccc(-c2nc3c(c(SCC(=O)N4CCOCC4)n2)Cc2c(CO)cnc(C)c2O3)c1,19%,-14,4.1µM*,-18%,21µM*,-6
Cc1ccc(C(=O)N/N=C/C=C/c2ccccc2)cc1,3.2µM*,-21,-9%,7.9µM*,-5%,1
CC1CCCN(C(=O)c2cc3c(-c4ccc(Cl)cc4)nn(C)c3s2)C1 (stereo unspecified),u,0,u,-13%,u,-3
O=C(NCC1CCCO1)c1ccc2nc(N3CCCCC3)sc2c1 (stereo unspecified),7.1µM*,-6,u,u,-30%,-1
COc1ccccc1NC(=O)C(C)Sc1nc2ccccc2c(=O)n1CC1CCCO1 (stereo unspecified),x,-1,-24%,x,u,-7
CC1CCCN(c2ccc(C(=O)OCC(=O)N3c4ccccc4Sc4ccccc43)cc2[N+](=O)[O-])C1 (stereo unspecified),29%,-11,23µM*,-15%,18µM*,1
SMILES,RORgamma inh,IL-1B inflam inh,TDP1 cell noCPT,Gal4-VP16 FLuc,DT40 TDP1 CPT,LDHA block
CCCNC(=O)C1(C)CCCN(Cc2csc(-c3ccccc3)n2)C1 (stereo unspecified),x,u,21µM*,x,u,-4
CC(C)CCn1c(=O)c2ccccc2n2c(=S)[nH]nc12,4µM*,27,u,13µM*,-23%,-4
Cc1ccc2cccc(Oc3ncnc4scc(-c5ccccc5)c34)c2n1,u,0,u,-5%,u,-3
COc1ccc(OC)c(NC(=O)CCc2c(C)c3ccc(OC)c(C)c3oc2=O)c1,x,x,x,x,x,1
CCN(CC)CCNC(=O)c1ccc(NC(=O)Cc2cccc(C(F)(F)F)c2)cc1,x,x,x,x,x,-3
O=C1Cc2cc(-c3csc(Nc4ccccc4)n3)ccc2N1,x,x,x,x,x,-4
C=CC[n+]1c(-c2ccc(OC)c(OC)c2)csc1NNC(=O)Nc1ccccc1,10µM*,-75*,6.5µM*,u,7.3µM*,-3
O=C(CN(Cc1ccccc1)S(=O)(=O)c1ccc2c(c1)OCCO2)N/N=C/c1cccc(Br)c1,16%,-13,u,-8%,u,-8
CCCCCCn1c(N2CCOCC2)nc2c1c(=O)[nH]c(=O)n2C,x,x,x,x,x,5
COCCNC(=O)C1CCN(C(=O)c2cc3sccc3n2Cc2ccc(Cl)cc2)CC1,x,x,2.6µM*,x,5.2µM*,-8
Cc1c(NC(=O)c2c(N)n(-c3ccccc3)c3nc4ccccc4nc23)c(=O)n(-c2ccccc2)n1C,1%,x,x,-1%,x,x
CC1=C(C(=O)OCC2CCCCC2)C(c2cccc(Cl)c2Cl)CC(=O)N1 (stereo unspecified),x,x,1%,x,-4%,-1
COc1ccc(CNC(=O)c2cccn2-c2nnc(N3CCCC3)s2)c(OC)c1,x,x,16µM*,x,u,0
Cc1cc2oc(=O)cc(CN3CCN(CCc4ccccn4)CC3)c2cc1C,x,x,x,x,x,0
O=C(Nc1cc(S(=O)(=O)N2CCOCC2)ccc1Cl)c1cc([N+](=O)[O-])ccc1Cl,x,-97*,15µM*,x,u,-5
CC(C)C[C@H](NC(=O)c1[nH]cnc1C(=O)N[C@@H](C)C(=O)OC(C)(C)C)C(=O)OCc1ccccc1,16µM*,-16,16µM*,u,u,2
COc1ccc(C2CC(=O)Nc3cc(OC)c(OC)cc32)cc1Br (stereo unspecified),9%,0,-8%,-5%,-16%,0
COc1ccc(-n2nc(C(=O)NCC(=O)Nc3cc(Cl)c(OC)cc3OC)c3ccccc3c2=O)cc1,8%,7,-60%,-1%,-39%,3
COc1ccc(-c2csc(N3N=C(C)CC3c3cc(OC)c(OC)c(OC)c3)n2)cc1 (stereo unspecified),x,x,x,x,x,1
CC(C)(C)[C@@H]1C=C(C(=O)N2CCN(Cc3ccc4c(c3)OCO4)CC2)O[C@H](OCc2ccc(CO)cc2)C1,22%,-17,16µM*,-13%,u,0
CC(=O)N1CCN(c2ccccc2NC(=O)C2(c3ccc(Br)cc3)CCCC2)CC1,x,x,x,x,x,2
